Experimental data published in the supplement of paper PMC12350171.
Counter-ions that a name gives are not always drawn.

test system: Haemophilus parainfluenzae; test: growth AUC normalised to DMSO control (fraction of control); higher = less growth inhibition, active = hit call of the paper; details: 20 µM;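 active = AUC significantly below DMSO controls by Student t-fit with adjusted P under 0.01; inactive = not significantly reduced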
In short: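 Three biological replicates were carried out, with OD578 read hourly for 24 h. Before inoculation at a starting OD578 of 0.01, pathogens were passaged anaerobically twice; plates were pre-reduced mGAM containing 20 μM compound and 1% DMSO, sealed with breathable membranes, and the Haemophilus parainfluenzae medium carried added hemin and NAD. Area under each growth curve was calculated by the trapezoidal rule up to the exponential-to-stationary transition and normalised to DMSO controls on the same plate.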

| SMILES | growth AUC normalised to DMSO control |
| --- | --- |
| CN/C(=N\CCSCc1nc[nH]c1C)NC#N [Cimetidine] | 0.993 (inactive) |
| NC[C@@H]1O[C@H](O[C@H]2[C@@H](O)[C@H](O[C@@H]3[C@@H](O)[C@H](N)C[C@H](N)[C@H]3O[C@H]3O[C@H](CO)[C@@H](O)[C@H](O)[C@H]3N)O[C@@H]2CO)[C@H](N)[C@@H](O)[C@@H]1O [Paromomycin sulfate] | 0.88 (inactive) |
| CC[C@]12CCCN3CCc4c(n(c5ccccc45)[C@@](O)(C(=O)OC)C1)[C@@H]32 [Vincamine] | 0.98 (inactive) |
| c1ccc(CN(CC2=NCCN2)c2ccccc2)cc1 [Antazoline hydrochloride] | 1.01 (inactive) |
| Cn1cnc2c1c(=O)[nH]c(=O)n2C [Theobromine] | 1.06 (inactive) |
| NC[C@H]1O[C@H](O[C@H]2[C@H](O[C@@H]3O[C@H](CO)[C@@H](O)[C@H]3O)[C@@H](O)[C@H](N)C[C@@H]2N)[C@H](N)[C@@H](O)[C@@H]1O [Ribostamycin sulfate salt] | 0.812 (active) |
| CN(C)CC/C=C1/c2ccccc2Sc2ccc(Cl)cc21 [Chlorprothixene hydrochloride] | 0.887 (inactive) |
| C[C@@](Cc1ccc(O)c(O)c1)(NN)C(=O)O [Carbidopa] | 0.996 (inactive) |
| CC(=O)N(CC(C)C(=O)O)c1c(I)cc(I)c(N)c1I (stereo not given) [Iocetamic acid] | 0.965 (inactive) |
| COc1ccc(NS(=O)(=O)c2ccc(N)cc2)nn1 [Sulfamethoxypyridazine] | 1.04 (inactive) |
